Assay results as given in PubChem BioAssay (EPA / NIEHS).
Where “and” joins values, the source holds several entries; their conditions need not be identical. Equal values may be shown once. A structure can be active in one record and inactive in another. Calls of active or inactive are those of the source. How the source made its calls: active means hit-call score of the fitted dose curve at least 0.9, where 1 is the maximum; inactive means score below 0.9.

read-out: C-C motif chemokine 2 (Homo sapiens) (UniProt P13500); experiment: BSK_KF3CT_MCP1: BioMAP Diversity Plus: KF3CT Assay for Monocyte Chemoattractant Protein 1 (MCP1/CCL2) Biomarker Activity (AID 2283073); conditions: primary human keratinocytes with fibroblasts; actives raise or lower the signal
Method: BSK_KF3CT is a cell-based, multiplexed-readout assay that uses keratinocytes and foreskin fibroblasts, a human skin primary cell co-culture, with measurements taken at 24 hours after chemical dosing in a 96-well plate.BSK_KF3CT_MCP1 is an assay component measured in the BSK_KF3CT assay. It measures MCP-1 antibody related to regulation of gene expression using ELISA technology.Data from the assay component BSK_KF3CT_MCP1 was analyzed into 1 assay endpoint. This assay endpoint, BSK_KF3CT_MCP1, was analyzed with bidirectional fitting relative to DMSO as the negative control and baseline of activity. Using a type of binding reporter, gain or loss-of-signal activity can be used to understand changes in the signaling as they relate to the gene CCL2. Furthermore, this assay endpoint can be referred to as a primary readout, because this assay has produced multiple assay endpoints where this one serves a signaling function. To generalize the intended target to other relatable targets, this assay endpoint is annotated to the cytokine intended target family, where the subfamily is chemotactic factor.
The levels of cell surface (or secreted, indicated by the prefix "s") biomarker endpoints were measured by ELISA. Overt cytotoxicity to cells in confluent adherent cultures (all systems other than the BT system) was assessed by measuring total protein levels using sulforhodamine B (SRB) staining in parallel cultures at the time of biomarker measurements, indicated as SRB endpoints. For proliferation assays for adherent cell types, individual cell types are cultured at sub-confluence and relative cell numbers quantified by SRB staining at time points optimized for each system (48 h: 3C and CASM3C systems; 72 h: BT and HDF3CGF systems; 96 h: SAg system). SRB was performed by staining cells with 0.1% SRB after fixation with 10% TCA and reading wells at 560 nm.Viability and proliferation of PBMC (T cells) was quantified by Alamar Blue reduction for the SAg and BT systems. For PBMC viability (referred to as PBMC Cytotoxicity within the assay endpoint names), cells were plated (75,000/well in a 96-well plate) and then chemical samples added for 1 h before addition of activators, SEB and TSST-1 (20 ng/mL final concentration each). Cells were incubated for 90 h. Then, Alamar Blue (20 uL/well) (Invitrogen, Cat DAL1100) was added for 6 h, and the plates were read with a fluorescence microplate reader at 546/580 nm (excitation/emission). For PBMC proliferation, cells were plated and activated as above but incubated for only 16 h prior to addition of Alamar Blue. Plates were read after 6 h.

| Compound | outcome | AC50 |
| --- | --- | --- |
| CC(C)(C)C(O)C(Oc1ccc(-c2ccccc2)cc1)n1cncn1 (stereo not drawn) | inactive | – |
| Cc1ccc(OP(=O)(Oc2ccc(C)cc2)Oc2ccc(C)cc2)cc1 (tested in a mixture with another compound) | inactive | – |
| CCC(C)c1cc([N+](=O)[O-])cc([N+](=O)[O-])c1OC(=O)C=C(C)C (stereo not drawn) | – | 36.7 µM (active) |
| COC(C)(C)CCC[C@H](C)C/C=C/C(C)=C/C(=O)OC(C)C | inactive | – |
| C=CC(=O)OCC(CC)CCCC (stereo not drawn) | inactive | – |
| CCCCCCCCCCCC#N | inactive | – |
| N#CCCCCC#N | inactive | – |
| CCCOC(=O)c1ccccc1C(=O)OCCC | inactive | – |
| O=[N+]([O-])O | inactive | – |
| CC(C)CCCCCCCOC(=O)c1ccccc1C(=O)OCCCCCCCC(C)C | inactive | – |
| O=c1[nH]c(Cl)c(Cl)cc1Cl | inactive | – |
| c1ccc(Nc2ccc3ccccc3c2)cc1 | – | 30.9 µM (active) |
| O=c1c2ccccc2c(=O)c2c1cc(Cl)c1[nH]c3c([nH]c12)c(Cl)cc1c(=O)c2ccccc2c(=O)c13 | inactive | – |
| CC(C)CCCCCCCOP(=O)(Oc1ccccc1)Oc1ccccc1 | – | 31.4 µM (active) |
| O=C(CCl)c1ccccc1 | – | 32 µM (active) |
| [Cd+2].[Cl-].[Cl-] | – | 20 µM (active) and 14.1 µM (active) |
| C=CCN(CC=C)C(=O)C(Cl)Cl | inactive | – |
| O=C1C(Cl)=C(Cl)C(=O)C(Cl)=C1Cl | – | 10.1 µM (active) |
| Nc1ccc(-c2ccc(N)c(N)c2)cc1N | inactive | – |

| Compound | outcome | AC50 |
| --- | --- | --- |
| CC1(C)[C@H](C(=O)O[C@H](C#N)c2cccc(Oc3ccccc3)c2)[C@@H]1C=C(Br)Br | inactive | – |
| COCC(=O)N(c1c(C)cccc1C)N1CCOC1=O | inactive | – |
| CC(C)(C)C(=O)CCl | inactive | – |
| CNC(=O)Oc1cc(C)c(SC)c(C)c1 | inactive | – |
| O=C1C=CC(=O)C=C1 | – | 27.7 µM (active) and 16.1 µM (active) |
| CC(=O)/C=C/c1ccccc1 | inactive | – |
| O=P1(NCCCl)OCCCN1CCCl (stereo not drawn) | inactive | – |
| O=[N+]([O-])c1ccc(Cl)cc1 | inactive | – |
| Oc1ccc(C2(c3ccc(O)cc3)c3ccccc3-c3ccccc32)cc1 | – | 5.75 µM (active) and 6.7 µM (active) |
| CC(C)(c1cc(Cl)c(O)c(Cl)c1)c1cc(Cl)c(O)c(Cl)c1 | – | 10 µM (active) |
| O=[N+]([O-])C=Cc1ccccc1 | – | 20 µM (active) |
| CCCC[N+](CCCC)(CCCC)CCCC | inactive | – |
| Oc1cc(Cl)ccc1Cl | inactive | – |
| O=S(=O)(c1ccccc1)c1ccccc1 | inactive | – |
| CCc1cc(C)cc(CC)c1-c1c(OC(=O)C(C)(C)C)n2n(c1=O)CCOCC2 | inactive | – |
| O=C(O)CCCc1ccc(N(CCCl)CCCl)cc1 | inactive | 30 µM (active) |
| CC(C)COP(=O)(OCC(C)C)OCC(C)C | inactive | – |
| Clc1ccc(-c2ccccc2)cc1 | inactive | – |
